Assay outcomes as filed in PubChem.
Hits are enriched below; roughly 2.5% of the tested compounds scored in any of these assays.
MEKK3 PB1 HTS: raises or lowers MEK5 binding to the human MEKK3 PB1 domain; bead-based flow cytometry, Alexa488-MEK5 binding to MEKK3; actives lie on both sides; 0 = blocked by unlabeled MEK5, 100 = vehicle; actives 1.4% (n = 290,000); binding response (% of control), % at 10 µM;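 active = binding response more than 3 SD above or below the average of its plate-row segment, actives on both sides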;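 note: Alexa488 bead fluorescence after subtracting the streptavidin-only scavenger bead signal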
MEKK2 mut-MEK5: signal of MEK5 binding to mutant human MEKK2 PB1 domain. bead flow cytometry, Alexa488-MEK5 binding to MEKK2 mutant. percent response, % at 10 µM. actives 0.35% (n = 290,000); in the data active = percent response above about 24%, passing the limit was not always enough
GRK2 aptamer HTS: blocks RNA aptamer binding to human GRK2. P25098. bead flow cytometry, FAM-aptamer displacement from GRK2. inhibition of aptamer binding, % at 10 µM. actives 0.59% (n = 330,000). AID 488847;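 active = inhibition of aptamer binding above 40%, roughly 3 SD of noise, on plates passing a quality check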;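 note: median bead fluorescence of bound FAM aptamer so fluorescent compounds give negative values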
Target sequence (P25098 whole entry, looked up): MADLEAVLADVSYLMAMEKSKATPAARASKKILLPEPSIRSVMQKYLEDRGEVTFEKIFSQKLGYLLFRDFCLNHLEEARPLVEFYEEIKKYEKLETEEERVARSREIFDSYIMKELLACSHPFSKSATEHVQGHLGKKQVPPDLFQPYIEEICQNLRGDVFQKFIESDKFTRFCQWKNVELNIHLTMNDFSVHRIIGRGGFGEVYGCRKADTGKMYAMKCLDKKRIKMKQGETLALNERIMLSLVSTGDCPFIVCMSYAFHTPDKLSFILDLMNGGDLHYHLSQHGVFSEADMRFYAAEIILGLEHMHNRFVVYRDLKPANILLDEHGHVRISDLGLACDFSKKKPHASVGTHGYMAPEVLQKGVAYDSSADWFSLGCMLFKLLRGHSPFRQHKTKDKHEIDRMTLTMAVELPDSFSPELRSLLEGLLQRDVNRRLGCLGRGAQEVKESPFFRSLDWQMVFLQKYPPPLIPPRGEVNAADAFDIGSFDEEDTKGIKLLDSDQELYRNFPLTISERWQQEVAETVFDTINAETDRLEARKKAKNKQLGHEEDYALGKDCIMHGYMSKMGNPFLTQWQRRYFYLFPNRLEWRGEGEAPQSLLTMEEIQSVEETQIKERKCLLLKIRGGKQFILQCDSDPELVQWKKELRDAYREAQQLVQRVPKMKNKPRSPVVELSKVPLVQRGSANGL
MEKK2 WT-MEK5: raises or lowers MEK5 binding to wildtype human MEKK2 PB1 domain. Q9Y2U5. bead flow cytometry, Alexa488-MEK5 binding to MEKK2 WT; actives lie on both sides. binding response (% of control), % at 10 µM. actives 1.1% (n = 290,000); in the data active = binding response below about 67% or above about 130%
GRK2 CP1: human GRK2 inhibition confirmation, cherry pick 1; actives 4% (n = 2,000); bead-bound GRK2, FAM-aptamer displacement, flow cytometry; shares compounds with GRK2 aptamer HTS; aptamer displacement, % at 10 µM;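 active = aptamer displacement above 40%, near three times the noise of non-fluorescent compounds, on plates passing quality checks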;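 note: negative values mostly reflect intrinsic compound fluorescence rather than true enhancement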
Aptamer quench: counter-screen for GRK2 aptamer inhibitors: fluorescent aptamer quenchers; shares compounds with GRK2 aptamer HTS; AID 504521; Fluorescent RNA aptamer beads, quenching, flow cytometry; active compounds read high; fluorescence change (kMESF span), kMESF (no concentration beside the values); 110 tested, under 10 active;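 active = compounds whose bead fluorescence drops by more than 37 kMESF across the dose range, marking them as dye quenchers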
Aptamer quench SP: aptamer fluorescence quenching in GRK2 counter-screen | 2,000 tested, under 10 active | Carboxyfluorescein RNA aptamer on beads, flow cytometry quenching; active compounds read low | AID 504580 | fluorescence response (% of DMSO), % at 10 µM | shares compounds with GRK2 aptamer HTS;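 active = compounds that quench the bead-bound fluorescent RNA probe, cutting fluorescence to under half of the solvent control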;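 note: counterscreen run without GRK2 so only probe quenching by compound is measured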
GRK2 CP2: confirmation of human GRK2 inhibitors binding RNA aptamer site; shares compounds with GRK2 aptamer HTS; bead-bound GRK2, FAM-aptamer displacement, flow cytometry; inhibition of aptamer binding, % at 10 µM; 360 tested, under 10 active; AID 504782;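 active = inhibition of aptamer binding above 40%, about triple the noise seen with nonglowing compounds, on plates passing quality control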;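 note: negative values mostly come from compounds that fluoresce themselves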
FAM quench CP2: counter-screen for GRK2 binding hits: quenchers of fluorescent RNA aptamer | shares compounds with GRK2 aptamer HTS | carboxyfluorescein RNA aptamer beads, flow cytometry quenching; active compounds read low | fluorescence response vs DMSO, % at 10 µM | 360 tested, under 10 active | AID 588494;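 active = response vs DMSO under 50%, meaning signal dropped by over half, treated as fluorescence quencher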;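 note: labelled aptamer on streptavidin beads without GRK2 as a quench counter-screen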
Each line names hits and unclear results; the compound was inactive in the other large screens (follow-up assays come after a bar, where shown).

COc1ccc(CC(=O)NC2CC(C)(C)NC(C)(C)C2)cc1	GRK2 aptamer HTS 42 | GRK2 CP1 inactive | Aptamer quench SP inactive
COc1ccc2c(c1)O[C@@H](c1cccc(C(F)(F)F)c1)[C@H](OC(=O)Nc1ccc(OC(F)F)cc1)C2=O	none
CC(C)Oc1ccc(NC(N)=O)cc1	GRK2 aptamer HTS 89 | GRK2 CP1 inactive | Aptamer quench SP inactive
O=C(Nc1ccccc1Sc1ccccc1)c1ccccc1	none
O=C(CN1CCc2ccccc2C1)Nc1ccccc1C(F)(F)F	GRK2 aptamer HTS 48 | GRK2 CP1 inactive | Aptamer quench SP inactive
CC(=O)c1cccc(NC(=O)CN(c2ccccc2)S(C)(=O)=O)c1	none
CCCCn1c(NS(=O)(=O)c2ccc(C)cc2)c(S(=O)(=O)c2ccccc2)c2nc3ccccc3nc21	none | GRK2 CP1 inactive | Aptamer quench SP inactive
OC(c1ccc(OCc2ccccc2)cc1)c1nnc(-c2ccccc2)o1 (stereo not drawn)	none (no result: MEKK3 PB1 HTS, MEKK2 mut-MEK5, MEKK2 WT-MEK5) | GRK2 CP1 inactive | Aptamer quench SP inactive
COc1ccc(-c2cc(C(F)F)n3ncc(C(=O)Nc4cnn(Cc5ccccc5)c4)c3n2)cc1	none
Cc1cccc(N2NC(=O)/C(=C/c3ccc(-c4ccc(Cl)c(C(=O)O)c4)o3)C2=O)c1	none (no result: GRK2 aptamer HTS)
O=C(CCS(=O)(=O)c1ccccc1)Nc1ccc(S(=O)(=O)Nc2nccs2)cc1	none (no result: MEKK3 PB1 HTS, MEKK2 mut-MEK5, MEKK2 WT-MEK5)
C=C(C)C(=O)Nc1cccc(C2=NOC3(C2)C[C@@H](C(N)=O)N(C(=O)CC(c2ccccc2)c2ccccc2)C3)c1 (stereo partly drawn)	GRK2 aptamer HTS 88 | GRK2 CP1 80 | Aptamer quench inactive | Aptamer quench SP inactive
CCOC(=O)c1c(CSc2ccccc2)n(C)c2cc(Br)c(OC)c(O)c12	none
Cc1cccc(C)c1N1C(=O)[C@@H]2C(c3ccccc3Cl)=NO[C@@H]2C1=O	none | GRK2 CP2 inactive | FAM quench CP2 inactive
CC(C)=NN1C(c2nonc2N)=NOC1(C)C	none | GRK2 CP1 inactive | Aptamer quench SP inactive
C=C(C)C(=O)Nc1cccc(C2=NOC3(C2)C[C@H](C(N)=O)N(C(=O)CC#N)C3)c1 (stereo partly drawn)	GRK2 aptamer HTS 67 | GRK2 CP1 inactive | Aptamer quench inactive | Aptamer quench SP inactive
Cc1cc(C)c2nc(-c3ccccn3)cc(C(=O)Nc3ccc(S(=O)(=O)Nc4cc(C)on4)cc3)c2c1	none | GRK2 CP1 inactive | Aptamer quench SP inactive
CCOC(=O)c1c(CN2CCN(C)CC2)n(-c2ccccc2)c2cc(Br)c(O)cc12	none
COC(=O)c1cccc2c1NC(=O)C2=O	GRK2 aptamer HTS 71.0 | GRK2 CP1 inactive | Aptamer quench SP inactive
COc1ccccc1NC(=O)c1ccccc1C(=O)Nc1ccccc1OC	GRK2 aptamer HTS 54.0 | GRK2 CP2 inactive | FAM quench CP2 inactive
O=C(NCCc1ccccc1)c1nccc2ccccc12	none (no result: MEKK3 PB1 HTS, MEKK2 mut-MEK5, MEKK2 WT-MEK5)
COC(=O)CN1C(=O)NC2(CCCc3ccccc32)C1=O (stereo not drawn)	none
Cc1occc1-c1nnc(SCC(N)=O)o1	none
Cc1ccc2nc(SCC(=O)c3c[nH]c4ccccc34)[nH]c2c1	GRK2 aptamer HTS 58 | GRK2 CP1 inactive | Aptamer quench SP inactive
COc1ccc([C@H]2CC(=O)C=C(c3ccc(SC)cc3)C2)cc1	none (no result: MEKK3 PB1 HTS, MEKK2 mut-MEK5, MEKK2 WT-MEK5)
Cc1csc(NC(=O)Cc2coc3cc(C)c(C(C)C)cc23)n1	none
Cc1ccc(/C=N/N2CCN(Cc3ccccc3)CC2)s1	none
NC(=O)CSc1cn(CCNC(=O)c2cccs2)c2ccccc12	none | GRK2 CP2 inactive | FAM quench CP2 inactive
CC(OC(=O)c1ccc([N+](=O)[O-])s1)C(=O)NC1CCCCC1C (stereo not drawn)	none (no result: MEKK3 PB1 HTS, MEKK2 mut-MEK5, MEKK2 WT-MEK5) | GRK2 CP1 inactive | Aptamer quench SP inactive
Fc1ccc(CN2CCN(c3ncccn3)CC2)cc1	none
COc1cc(OC)c2c(-c3ccccc3)cc(=O)oc2c1C(CCN1CCOCC1)c1ccc2c(c1)OCO2 (stereo not drawn)	none (no result: MEKK3 PB1 HTS, MEKK2 mut-MEK5, MEKK2 WT-MEK5)
C/C(=N\NC(=O)c1ccc(OC2OCCOC2Oc2ccc(C(=O)N/N=C(\C)c3ccncc3)cc2)cc1)c1ccncc1 (stereo not drawn)	GRK2 aptamer HTS 50 | GRK2 CP1 inactive | Aptamer quench SP inactive
Cc1cccc(NC(=O)c2nc[nH]c2C(=O)N[C@@H](Cc2ccccc2)C(=O)OCc2ccccc2)c1	GRK2 aptamer HTS 51 | GRK2 CP1 inactive | Aptamer quench SP inactive | GRK2 CP2 inactive | FAM quench CP2 inactive
CCC(=O)Nc1ccccc1C(=O)OCc1ccc(C(=O)c2ccccc2)cc1	none
CC(=O)c1ccc(Nc2nc3ccc(C)cc3n3cnnc23)cc1	none
CCC(C)Nc1nc2c(c(=O)[nH]c(=O)n2C)n1CCC(C)C (stereo not drawn)	GRK2 aptamer HTS 52 | GRK2 CP1 inactive | Aptamer quench SP inactive
O=C(C[n+]1ccc2ccccc2c1)c1cccc2ccccc12	none
COc1ccc2cc3cc(C(=O)N4CCN(c5ccccn5)CC4)oc3nc2c1	GRK2 aptamer HTS 57 | GRK2 CP1 inactive | Aptamer quench SP inactive
COc1ccc(/C=N/Nc2ncc(Br)cn2)c(OC)c1	GRK2 aptamer HTS 45 | GRK2 CP1 inactive | Aptamer quench SP inactive
CCC(=O)Nc1cccc(C2=NOC3(C2)C[C@H](C(N)=O)N(C(=O)Cc2ccc([N+](=O)[O-])cc2)C3)c1 (stereo partly drawn)	none | GRK2 CP2 inactive | FAM quench CP2 inactive
CC(C)C[C@H]1CN=C(Nc2ccccc2)N1CC1CCCCCC1	GRK2 aptamer HTS 58 (no result: MEKK3 PB1 HTS, MEKK2 mut-MEK5, MEKK2 WT-MEK5) | GRK2 CP1 inactive | Aptamer quench SP inactive
CC(=O)N1CCCc2cc(S(=O)(=O)CCC(=O)N3CCN(c4cccc(C)c4)C(C)C3)ccc21 (stereo not drawn)	none (no result: MEKK3 PB1 HTS, MEKK2 mut-MEK5, MEKK2 WT-MEK5) | GRK2 CP1 inactive | Aptamer quench inactive | Aptamer quench SP inactive
Cc1cc2c(cc1S(=O)(=O)N1CCc3ccccc31)NC(=O)CO2	GRK2 aptamer HTS 73 | GRK2 CP1 inactive | Aptamer quench SP inactive
Cc1cc(C)n(CC(=O)c2ccc(Br)cc2)c(=O)c1C#N	GRK2 aptamer HTS 71 | GRK2 CP1 inactive | Aptamer quench SP inactive
COC(=O)c1ccccc1S(=O)(=O)N1CCC(C(=O)NC2=NCCS2)CC1	none (no result: MEKK3 PB1 HTS, MEKK2 mut-MEK5, MEKK2 WT-MEK5)
Cc1nn(C)c(C)c1S(=O)(=O)N1CCCC(C(=O)N2CCN(c3ccccc3)CC2)C1 (stereo not drawn)	GRK2 aptamer HTS 82 (no result: MEKK3 PB1 HTS, MEKK2 mut-MEK5, MEKK2 WT-MEK5) | GRK2 CP1 inactive | Aptamer quench SP inactive
CC(C)c1onc(C(=O)N(C)C2CCCCC2)c1[N+](=O)[O-]	GRK2 aptamer HTS 54 | GRK2 CP1 inactive | Aptamer quench SP inactive
Cc1nnc(SCc2cc(=O)[nH]c(/N=C(\N)Nc3ccccc3Sc3ccccc3)n2)s1	none
Cc1ccc2c(c1)Oc1ccc(NC(=O)CCl)cc1C(=O)N2	GRK2 aptamer HTS 41 | GRK2 CP1 inactive | Aptamer quench SP inactive
